Hits are enriched below; roughly 1.3% of the tested compounds scored in any of these assays.
COUP-TFII inh = NR2F2 transcriptional activity inhibitors, primary screen, cell-based, luciferase reporter, HEK293T, luminescence | HEK293T NGFI-A luciferase reporter | inhibition, % at 8.6 µM | 370,000 tested, 0.7% active;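 active means inhibition above a per-plate cutoff, mean inhibition of test wells between control levels plus 3 SD, cut at about 38% in these data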;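 further: cells cotransfected with COUP-TFII expression vector driving the NGFI-A reporter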
SRC2 inh = inhibition of GAL4-SRC2 driven luciferase reporter, primary screen, SRC2 inhibitor project, cell-based, luminescence. Nuclear receptor coactivator 2 (Homo sapiens), Q15596. HEK293 GAL4-SRC2 luciferase reporter. inhibition, % at 9 µM. 370,000 tested, 0.17% active. AID 651957, 2012;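 active means inhibition above the mean inhibition of all tested compounds plus 3 SD, set per campaign, cut at about 52% in these data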
SRC3 inh = SRC3 coactivator transcriptional activity inhibitors, primary screen, cell-based, luminescence; Nuclear receptor coactivator 3 (Homo sapiens), Q9Y6Q9; HEK293 GAL4-SRC3 luciferase reporter; inhibition, % at 3.6 µM; 360,000 tested, 0.17% active;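 active means inhibition above a per-campaign cutoff, the mean of all compounds plus 3 SD, cut at about 60% in these data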;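 further: higher means less SRC3-driven luciferase light from the GAL4 reporter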
Gli-Sufu antag = Gli-Sufu pathway antagonists, primary screen, luciferase luminescence, Sufu-KO-LIGHT cells, uHTS | 340,000 tested, 0.74% active | AID 588413, 2011 | inhibition, % at 5 µM | Sufu-KO-LIGHT fibroblasts, Gli luciferase reporter luminescence;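 active means inhibition above about 55%, limit read from the data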
NCOA1 inh = SRC1 coactivator transcriptional activity inhibitors, primary screen, cell-based, luminescence; Nuclear receptor coactivator 1 (Homo sapiens), Q15788; HEK293 GAL4-SRC1 luciferase reporter; inhibition, % at 3.6 µM; 360,000 tested, 0.12% active;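 active means inhibition above the campaign mean plus 3 SD, with each screening campaign given its own cutoff, cut at about 60% in these data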
LRH-1 inv ag = LRH-1 (NR5A2) inverse agonists, primary screen, cell-based, luminescence, HEK293T, StAR-luciferase reporter. Nuclear receptor subfamily 5 group A member 2 (Homo sapiens), O00482. LRH-1 transfected, 24 h. inhibition, % at 3.6 µM. 360,000 tested, 0.13% active. AID 602396, 2012;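 active means inhibition above the mean inhibition of all tested compounds plus 3 SD, cut at about 73% in these data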
Gli-Sufu confirm = Gli-SUFU pathway antagonists, confirmation, single concentration, luciferase luminescence, Sufu-KO-LIGHT cells; 2,500 tested, 40% active; Gli luciferase reporter; inhibition, % at 5 µM; shares compounds with Gli-Sufu antag; AID 602428, 2012;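 active means mean inhibition at 5 µM reaching about 45%, limit read from the data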
Gli cytotox = cytotoxicity in Sufu-KO-LIGHT cells, confirmation, cytotoxicity control for Gli-SUFU antagonist project, cell-based, ATP luminescence, single concentration. shares compounds with Gli-Sufu antag. cytotoxicity, % at 5 µM. 2,500 tested, 32% active;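 active means mean cytotoxicity at 5 µM above about 25%, limit read from the data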;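 further: cells exposed to compound overnight for roughly 16 to 18 hours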
Wnt3a counter = Wnt3a reporter signal inhibition, confirmation, counter-screen for Gli-SUFU antagonist project, Wnt-LIGHT cells, luminescence, single concentration; Wnt3a-driven luciferase reporter; shares compounds with Gli-Sufu antag; inhibition, % at 6.25 µM; 2,500 tested, 20% active; AID 651995, 2013;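 active means mean inhibition above about 25%, limit read from the data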
Each line names hits and unclear results; the compound was inactive in the other large screens (follow-up assays come after a bar, where shown).

S=C1NC[C@H](CC2CCCCC2)N1CC1CCCCC1	Gli-Sufu antag 65 | Gli-Sufu confirm inactive | Gli cytotox inactive | Wnt3a counter inactive
Cc1ccc(-c2noc(C3CCCN(C(=O)c4ccc(C(C)(C)C)cc4)C3)n2)o1 (stereo unspecified)	none | Gli-Sufu confirm inactive | Gli cytotox inactive | Wnt3a counter inactive
CCn1c(SCC(=O)NN=Cc2cccc(OCc3ccccc3)c2)nnc1-c1ccc(OC)c(OC)c1	none (no result: SRC3 inh, Gli-Sufu antag, NCOA1 inh, LRH-1 inv ag)
CC(=O)C1=NN(c2ccccc2)C(c2cccs2)N1c1ccc(N(C)C)cc1 (stereo unspecified)	Gli-Sufu antag 78.8 | Gli-Sufu confirm 79.0 | Gli cytotox 32.8 | Wnt3a counter inactive
CN(Cc1ccccc1F)C(=O)C1C2C=CC3(CN(Cc4ccccc4)C(=O)C13)O2 (stereo unspecified)	none (no result: SRC3 inh, Gli-Sufu antag, NCOA1 inh, LRH-1 inv ag)
O=c1cc[nH]c2ccc(Cl)cc12	none
Cc1sc2ncnc(N[C@@H](Cc3ccccc3)C(=O)O)c2c1C	none
CCOC(=O)c1cccc(NC(=O)C2CCCN2S(=O)(=O)c2cccc3cccnc23)c1 (stereo unspecified)	none
CN(C)C1=NC[C@H](Cc2ccccc2)N1CCCCc1ccccc1	none | Gli-Sufu confirm inactive | Gli cytotox 29 | Wnt3a counter inactive
Cc1nc(N2CCN(C(=O)c3cnccn3)CC2)c2c3c(sc2n1)CC(C(C)(C)C)CC3 (stereo unspecified)	none | Gli-Sufu confirm inactive | Gli cytotox inactive | Wnt3a counter inactive
CC1(C)C2CCC1(C)C(OCC[N+](C)(C)CC(=O)OC1CCCCC1)C2 (stereo unspecified)	Gli-Sufu antag 79 | Gli-Sufu confirm 75 | Gli cytotox 32 | Wnt3a counter inactive
CCCC(=O)NC(c1ccc(OC)c(OC)c1)c1cc(Cl)c2cccnc2c1O (stereo unspecified)	none
CCOC(=O)[C@@]12CCCC3=C1N(CCC3)C(=O)[C@H]2CC(=O)N1CCN(C(=O)C2CC2)CC1	none (no result: SRC3 inh, Gli-Sufu antag, NCOA1 inh, LRH-1 inv ag)
Cn1c(=O)oc2cc(S(=O)(=O)N3CCN(CCO)CC3)ccc21	none (no result: SRC3 inh, Gli-Sufu antag, NCOA1 inh, LRH-1 inv ag)
COC(=O)c1cn(NC(=O)C2CCC(C)CC2)c(=O)c2ccccc12 (stereo unspecified)	none
CC[C@H](C)Cc1cn([C@@H](CCCN=C(NC(=O)OC(C)(C)C)NC(=O)OC(C)(C)C)C(=O)NCCCCCCCCCCC(=O)N2CCN(C(=O)OC(C)(C)C)CC2)nn1	none (no result: COUP-TFII inh, SRC2 inh)
Cc1cc(=O)oc2cc(OCC(O)CN3CCc4ccccc4C3)ccc12 (stereo unspecified)	Gli-Sufu antag 95 | Gli-Sufu confirm inactive | Gli cytotox inactive | Wnt3a counter inactive
COc1cc(C(=O)NC2CCN(C)CC2)ccc1Nc1ncc2c(n1)N(C1CCCCC1)CCC(=O)N2C	Gli-Sufu antag 82 | Gli-Sufu confirm 79 | Gli cytotox inactive | Wnt3a counter inactive
OC(c1ccccc1)(c1ccccc1)C1CCN(CCCNc2ccc(C(F)(F)F)cc2)CC1	none (no result: SRC3 inh, Gli-Sufu antag, NCOA1 inh, LRH-1 inv ag)
Cc1ccc(Cn2c(N3CCN(CCO)CC3)nc3c2c(=O)n(C)c(=O)n3C)cc1	none | Gli-Sufu confirm inactive | Gli cytotox inactive | Wnt3a counter inactive
Cc1ccc(-c2nnn(CC(=O)N(Cc3cccs3)C(C(=O)NCC3CCCO3)c3ccco3)n2)o1 (stereo unspecified)	none
COC(=O)c1cc(S(=O)(=O)N2CCOCC2)c(Cl)cc1N1CCOCC1	none
